# This is a sample that favours compounds with a hit; in the whole collection about 12% have one here.
# HP1b binding inh: HP1-beta chromodomain-methylated histone interaction inhibition | P83916 | Potency, µM (titrated, usually from 114 µM), for inactives: at the highest dose activity change, negative = inhibition, actives largely listed as inhibitors | actives 0.56% (n = 390,000) | AlphaScreen HP1-beta / biotin-H3K9me3 peptide binding; note: nearly all actives have a fitted effect of over 70% in size
# Target sequence (P83916 whole entry, looked up): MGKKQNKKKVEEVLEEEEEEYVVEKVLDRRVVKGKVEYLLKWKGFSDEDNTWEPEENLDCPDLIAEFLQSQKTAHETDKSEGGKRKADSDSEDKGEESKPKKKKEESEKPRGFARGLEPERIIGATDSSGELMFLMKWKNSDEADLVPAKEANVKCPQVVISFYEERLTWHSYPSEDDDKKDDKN
#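 AlphaScreen: HP1-beta (50 nM) preformed 30 min with biotin-H3(1-18)K9me3 peptide (50 nM) in PBS pH 7.4, 0.01% Tween-20. Compound added for 30 min at RT, then streptavidin donor/nickel chelate acceptor beads (10 ug/mL) for 30 min.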
# BAZ2B inh: inhibitors of human BAZ2B bromodomain | Potency, µM (top dose mostly 114 µM), without a hit: at the top dose activity change, negative = inhibition, usual class: inhibitors | Q9UIF8 | AlphaScreen BAZ2B-H3K14Ac peptide displacement | actives 4.4% (n = 360,000) | AID 504333; note: % is set by controls: 0 for no effect and ±100 for the full control effect; nearly all actives have a fitted effect of over 60% in size
#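 In this displacement format the biotinylated H3(5-23) peptide acetylated at Lys14 serves as ligand at 50 nM, with BAZ2B at 50 nM in PBS pH 7.4 containing 0.01% Tween-20. Donor and acceptor beads are 10 ug/mL final.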
# Sfp PPTase inh: Sfp phosphopantetheinyl transferase inhibition | Potency, µM, inactives show largest response in the series, negative = inhibition, usual class: inhibitors | Biochemical Sfp PPTase activity, qHTS | Q9F4F7 | actives 3.5% (n = 310,000) | AID 1490;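 note: the enzyme is Sfp with the accession as filed and its product quenches rhodamine fluorescence; 0% = enzyme reaction without inhibitor and -100% = no enzyme wells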
#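 Fluorescence-quenching assay: 15 nM Sfp-PPTase preincubated 15 min at room temperature with compound, then 5 uM rhodamine-CoA and 12.5 uM BHQ-2-labelled YbbR peptide added. Fluorescence (ex 525/em 598 nm) read at start and after 30 min; difference gives rate.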
# PLK1 PBD inh: blocks phosphopeptide binding to human PLK1 polo-box domain | P53350 | Plk1 PBD binding of FITC phosphopeptide, fluorescence polarization | Potency, µM, inactives show max response, negative = inhibition, actives largely listed as inhibitors | actives 2.8% (n = 360,000); note: series mostly up to about 57 µM; % is set by controls: 0 for no effect and ±100 for the full control effect; nearly all actives have a fitted effect of over 65% in size
# G9a block: inhibitors of human histone lysine methyltransferase G9a | G9a H3K9 monomethylation, AlphaScreen, 2 h | Potency, µM (top dose mostly 102 µM), for inactives: top-dose activity, negative = inhibition, actives largely listed as inhibitors | actives 8.8% (n = 350,000) | AID 504332; note: % is set by controls: 0 for no effect and ±100 for the full control effect; nearly all actives have a fitted effect of over 75% in size
# Target sequence (Q96KQ7 913-1193 limits assumed): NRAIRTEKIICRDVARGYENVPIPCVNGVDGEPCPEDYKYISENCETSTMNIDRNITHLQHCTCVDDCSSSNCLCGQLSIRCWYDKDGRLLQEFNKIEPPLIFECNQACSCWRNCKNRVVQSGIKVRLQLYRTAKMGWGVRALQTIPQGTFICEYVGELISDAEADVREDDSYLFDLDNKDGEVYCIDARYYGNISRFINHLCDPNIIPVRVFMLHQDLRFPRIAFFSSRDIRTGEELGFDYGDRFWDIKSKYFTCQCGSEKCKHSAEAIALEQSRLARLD
#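 Using a bead-based AlphaScreen, monomethylated H3K9 product from 2 h room-temperature reactions (G9a 20 nM, peptide 500 nM, SAM 20 uM) was detected with 0.5 ug/mL rabbit anti-H3K9me1 antibody.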
# JMJD2A Tudor: JMJD2A Tudor domain (human) inhibition; O75164; AlphaScreen JMJD2A-Tudor / H3K4me3 peptide binding; Potency, µM (top dose mostly 114 µM), for the others: at the top dose activity change, negative = inhibition, hits mostly inhibitors; actives 4.4% (n = 390,000); AID 504339; note: % is set by controls: 0 for no effect and ±100 for the full control effect; nearly all actives have a fitted effect of over 50% in size
# An asterisk follows results filed as active; ? = inconclusive; . = no result given; [ ] = remark or other dose. Calls come from the whole dose curve; as a rule, active = well fitted curve in the direction sought with a large enough effect; inconclusive = small, poorly fitted or top-dose-only effect, or another doubt; inactive = no such curve, though single readings can be large; an effect the other way counts as inactive or inconclusive. Potency is the fitted concentration of half-maximal effect.
SMILES,HP1b binding inh,BAZ2B inh,Sfp PPTase inh,PLK1 PBD inh,G9a block,JMJD2A Tudor
CCN(CC)C(=O)C[n+]1ccc(C(N)=O)cc1,-8%,-36%,-2%,27µM*,-31%,-18%
COc1ccc(S(=O)(=O)NCC(c2ccc3c(c2)OCO3)N2CCN(C)CC2)cc1OC (stereo not given),7%,9%,.,-14%,50µM*,-15%
COC(=O)c1c(NC(=O)c2ccccc2)sc(Cc2ccccc2)c1C,108%,51%,-2%,-2%,29%[59 µM],48%
O=C(Cn1c(=O)n(Cc2ccccc2)c(=O)c2oc3ccccc3c21)Nc1ccc(Cl)cc1,29%,-11%,.,.,-7%[59 µM],-1%
COc1ccc(C(=O)N2CCC[C@@]3(CCN(c4ccccn4)C3)C2)cc1,.,.,14%,.,-4%[12.7 µM],.
CCN(CC)CCNC(=O)c1ccccc1N,32%,-4%,20%,1%,-5%[59 µM],4%
O=c1cc(/N=C/c2coc3cc(Br)ccc3c2=O)[nH]c(=S)[nH]1,9%,?,14%,-17%,-44%,-25%
CC1(C)CC(=O)c2cc(-c3nc(-c4ccc(Cl)cc4)cs3)c(=O)[nH]c2C1,29%,1%,.,.,14µM*,3%
COC(=O)c1ccccc1NC(=S)NC(C)=O,44%,0%,18%,-5%,.,-12%
CC(C)c1ccc(-c2cc(C(=O)NN3CCN(C)CC3)c3ccccc3n2)cc1,-4%,-35%,40µM*,-26%,50µM*,?
CSC1=C(C#N)C(CC(C)C)C2=C(CCCC2=O)N1 (stereo not given),43%,8%,7%,-1%,-3%,-9%
Cc1sc2nc(SCC(=O)N3CCOCC3)[nH]c(=O)c2c1-c1ccccc1,12%,-18%,-17%,?,45µM*,-17%
CCCCn1c(O)c(/C=C/C=C/C=Nc2ccccc2)sc1=S,3.2µM*,6.3µM*,-34%,?,2.8µM*,?
COc1ccc(-n2c(SCC(=O)Nc3ccc(C(N)=O)cc3)nc3ccccc3c2=O)cc1OC,-13%,-28%,-14%,-7%,50µM*,-21%
COC(=O)N1C2=C(c3ccccc3[C@@H]1CC(=O)Nc1ccc(Br)cc1)[C@@H]1C(=O)N(c3ccccc3)C(=O)[C@@H]1[C@H](C)C2,.,.,-17%,.,.,.
Nc1ccc(CNc2ncn[nH]2)cc1,-13%,2%,10%,24µM*,-11%[59 µM],-6%[11.4 µM]
CCC1(c2ccccc2)NC(=O)NC1=O (stereo not given),.,.,-9%,.,.,.
COc1cc(C2/C(=C(/O)c3ccc(OCC(C)C)cc3)C(=O)C(=O)N2CCN(C)C)ccc1O (stereo not given),17%,-9%,-8%,-2%,25µM*,-8%
COc1ccc(C2NC(=O)NC(C)=C2C(C)=O)cc1 (stereo not given),18%,3%,-7%,4%,13µM*,-16%
COc1cccc(CNC(=O)Cn2ccc3cc(S(=O)(=O)N4CCC(C)CC4)ccc32)c1,15%,-9%[57.1 µM],3%,9.5µM*,12%,?
COc1cc(/C=N/NS(=O)(=O)c2ccc(C)c([N+](=O)[O-])c2)cc([N+](=O)[O-])c1O,-6%,50µM*,-16%,-5%,40µM*,-24%
COc1ccc(CNc2ncnc3ccc(-c4ccc(C(=O)N(C)C)cc4)cc23)c(OC)c1,.,.,-6%,.,-8%[0.501 µM],.
COc1cc(/C=C2/SC(=S)N(c3ccccc3)C2=O)ccc1Oc1nc(N2CCOCC2)nc(N2CCOCC2)n1,-16%,-9%,?,5%,-7%,-35%
